Source: the supplement of paper PMC11417369
The full ranking holds about 25,000 sequences; the median of “ln(normalized median fluorescence intensity)” is about 7.1, and the highest 2% start at about 10. The full list was thinned out, with the highest values kept by preference.

Each sequence was assayed on PfSIP2 AP2 domain 1 (GST-tagged) (assay: gcPBM binding intensity (ln(normalized median fluorescence intensity)); higher = stronger DNA binding).
In short: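 The highest Masliner-normalised natural-log median intensity across replicate spots of either probe orientation is reported as binding intensity. GST-tagged P. falciparum DNA-binding domains expressed in E. coli were applied for 1 h to an Agilent 4 × 180k array of primer-extended double-stranded 36-bp intergenic genomic probes plus negative controls, and bound protein was detected with Alexa488 anti-GST antibody and scanned at 488 nm.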

Row | Sequence | gcPBM binding intensity (ln)
1 | AAAATATAAAATAATGCACACATAAACAAAAAATCA [CACACA_site8382] | 7.33
2 | TTGACAGGAACGTTGGTGCACGTACTGTTTTTCTTT [GTGCAC_site9389] | 10.7
3 | TAATTCTAAATAAATGTACACACAAAAATAAATGTA [CACACA_site8509] | 7.02
4 | AATTTTGGAACGTGCACACATATGTAATATATATAT [CACACA_site3067] | 10.1
5 | ACAAAATAATTGTTTACACACCCATTTGTAATTTTA [CACACA_site3615] | 6.88
6 | AGGTGCAAAAATAAAACATGCAAAAATAAAAATGAA [TGCATGCA_site502] | 9.93
7 | TAAATATATTTATATTGTACATTTATGTTGATACCA [XGTACX_site228] | 6.88
8 | TTTTTTTTTATAAGGTGTACGTAAAATGTGTAGGTC [XGTACX_site3585] | 8.36
9 | TAAAATTTTATAAAGGAACACACATTTTTTTTTTTT [CACACA_site8740] | 6.87
10 | ATTTTAAAAAGGATAGTGCAAATGTTAAAATAGGAC | 8.74
11 | AATTATATGAAATAAACACACATATGTAATATTACA [CACACA_site1928] | 6.76
12 | ATAAATAAAACAACAGTGCAATAAAATTAGTTGAGG | 7.5
13 | TTAACAAAATTTCCGTGTACGTAAATAAGAACATAG [XGTACX_site7200] | 7.25
14 | ATATACACCTGAGAGGTGCATATATATAAAATTTAC | 11.2
15 | TACCACATCGGTAAATGTACTTATAAAAAAAAAAAA [XGTACX_site3364] | 6.83
16 | TTAATCCACAGACACACACACACAAAATAAAATACA [CACACA_site244] | 7.22
17 | ATTTAAAAGTTGGTAGTGCATTAAAAATAACAAAAA [GTGCAC_site9835] | 8.96
18 | TCCTTTTTGAAATGTTGTACTTTTTTTATCTTTCAT [XGTACX_site953] | 7.12
19 | GTGATGGTACAATATACACACTTAAAAAAAAAAAAT [CACACA_site5360] | 7.17
20 | AAATTAAAGGCATAAAAGAAAATATTTAATAAAAAA [CACACA_negctrl_site1689] | 6.57
21 | AAATTATATTATTGAACACACGTTTGGTAATGTTTT [CACACA_site5469] | 6.78
22 | TAATATGAAATGTGTACACACGCACCCACAAAAAAA [CACACA_site8949] | 10.7
23 | TATATGAAGTACACAATACACACTAATTATATATAA [CACACA_site2608] | 7.12

Row | Sequence | gcPBM binding intensity (ln)
24 | TAATATATAACGTGCACACACACATTTACGTATGAA [CACACA_site1832] | 9.88
25 | TAAAAAATTATTAAACGTACGAGACTTTTTATCAGT [XGTACX_site2219] | 7.05
26 | TTTGTGTTTATAAATTGTACAAAGGTGCAAGAAGAA [XGTACX_site2159] | 11.2
27 | TGCTTTTCTTTTTGCACACTTATGCATATATATATA [CACACA_site2583] | 9.5
28 | TAAAAGTATTCCTTTTGTACATATAATGAAAACAAT [XGTACX_site2069] | 6.8
29 | TTAATAATTAATTATAGTACACATTTATATTAATAA [XGTACX_site190] | 7.03
30 | TTTTTTTTTTTTTCAAGTACATATATATATATATAA [XGTACX_site2098] | 7.58
31 | ACACTTAAATATTGTTGTACAAAATGATAAAATGTA [XGTACX_site4588] | 7.13
32 | GGTATTTATGGACGCGTGCACACACATATGAACAAA | 9.35
33 | AATGTAGAAATGGGTGCACACACATATATAATATAT [CACACA_site8799] | 11.7
34 | CATATAATAAATAATTGTACTTGATATAATATTATG [XGTACX_site3562] | 6.91
35 | AAAAAAAAAAAAAAAAAAAAAAAAATATATAATTTA [CACACA_negctrl_site583] | 8.71
36 | TTCTTTTTAATGTCGGTGCAACTCCATAAAAACAAA [GTGCAC_site9488] | 10.8
37 | ATTGTAAGGAAACACACACACATATATATGTATATA [CACACA_site676] | 7.07
38 | CCATATAATATGAACAGTACACACAAAATAAATTCG [XGTACX_site7590] | 7.08
39 | TAATATATTAAAAATAGTACATAAGAAAAATAAGTA [XGTACX_site7957] | 7.11
40 | ATATATATATATATTACACACTTTTTCTTTTTTTTT [CACACA_site2780] | 9.47
41 | TTTTTATTAAGACATGCATGGAAACGCACTATTTTA [TGCATGCA_site999] | 9.74
42 | AAGAATATATAGGACACACATACAATAATAAATATA [CACACA_site4119] | 7.25
43 | TATAAACGCACCTACACACACAACGTAAATGCATTG [CACACA_site7120] | 10.6
44 | ATAGTATCTGGTAGCTGTACGAGTCGTATAGTGCAG [XGTACX_site2542] | 8.25
45 | TTCTCCTAATAGTTAGTGCACTACATAACTAAGAAA | 10.8
46 | ACATTAAGACACATTGCACACGTGCACCCATAGAAA [CACACA_site8029] | 12

Row | Sequence | gcPBM binding intensity (ln)
47 | TATATATTTTTATGTGTGCACTGTTTCATAAAAGAA | 10.9
48 | ATATTTATTTTATAAAGTACTAAAAAATATATTATA [XGTACX_site8522] | 6.9
49 | AGCAAAACAAAAAAATTAAAATTAACATATAATCAT [GTGCAC_negctrl_site393] | 6.7
50 | TGAGAGAGAAACGTAGTGCATAAAATCAAATTTAGA [GTGCAC_site9737] | 7.82
51 | AAAAGACATTTTTTTTTATAAATACACACGTACGTG [TGCATGCA_negctrl_site281] | 6.95
52 | TACTTTTATATAGAAAGTACATACAATTCATAGAAT [XGTACX_site2182] | 6.98
53 | TATAAACCCACCTACACACACAACGTAAATGCATTG [CACACA_site2238] | 7.01
54 | GTGTATTTTGTGCGCACACACATGCAAAAAGAAATA [CACACA_site6660] | 9.54
55 | AATGAAAAATGTATCGTTAAAGGGTATCTTAAGGAT [XGTACX_negctrl_site222] | 6.84
56 | TTTTCTCTAAAAAGGTGTACAACTAATAATGCACTG [XGTACX_site6074] | 9.09
57 | TAGTTTTTTATAAAATTATTTATATAAAGGTAAAAA [CACACA_negctrl_site490] | 7.1
58 | TAATTATGCAGACACACACACACACCCAACTAAAAA [CACACA_site2569] | 7.27
59 | ATTTTGTTATGAAACACACACATATAAATATAAATA [CACACA_site7679] | 7.26
60 | TATGTGTGCAAAAACTGTACACATTAAAGGTATATA [XGTACX_site7627] | 7.54
61 | AATATTTCTCATTTTGTGCACTGAAAAATGTAATAT | 10.2
62 | AAGATCGCATGAAATGAACACACATAAAAAAAATAT [CACACA_site9353] | 7.05
63 | AAAAAAAAAAAAAATACACACATATTTTATAGGGGA [CACACA_site3261] | 7.19
64 | TTTTTTTTTTTTTTTGTGCACAATTATTTCAATTTT [GTGCAC_site9884] | 8.88
65 | CCCTATATAAATAGCTGTACATTTGAACATGTTCAG [XGTACX_site2187] | 6.97
66 | ATATATTTTTTTTTTTGTACGTATATTTATATAATT [XGTACX_site8719] | 7.1
67 | TATGTACACCCATATACACACCTCTATAATATATAT [CACACA_site4563] | 7.29
68 | ATTTTCTTTCTATGCACACGCACGTATTTGCACCCA [CACACA_site3350] | 11.9
69 | TTTTCAATATATTAATGTACGAATACGCAAATAAGA [XGTACX_site1613] | 7.23

Row | Sequence | gcPBM binding intensity (ln)
70 | AAAAGAAAATTAAATTAACACACATAAATATATATA [CACACA_site8482] | 7.27
71 | CTTTTATGAAACAGTGCACACATAAAAATATATACA [CACACA_site8981] | 11.3
72 | ATCTATATCTATAATACACACATCATAAAATATGTA [CACACA_site7230] | 7.19
73 | TATATATATATATTCACACATAAAAATAAAATAAAA [CACACA_site4774] | 8.88
74 | TTCTTCAATATATTCTTACACACTTAAAAAAAAAAA [CACACA_site228] | 7.5
75 | TGTATGTTTGGGTGCACACATAAATATTATATATAG [CACACA_site3397] | 12.2
76 | TATTTACACCCATGCGCACACATAAATAAATAATAG [CACACA_site5350] | 8.34
77 | TTTTTTTTTTGATGTTGTACATATATATTATATATA [XGTACX_site6377] | 7.17
78 | ATATATTTTTTTTAGCGTACATGCAAAAAAAAAAAA [XGTACX_site4590] | 7.26
79 | AAAAAAAAAAAAAAAGTGCATATATAAATATTGTAT [GTGCAC_site9459] | 9.58
80 | ATCTATTTCTATTGTTGTACTTATTTTTCATTGTTT [XGTACX_site6942] | 7.27
81 | TATATAAACCCACCTACACACACAACGTAAATGCAT [CACACA_site8702] | 7.1
82 | AATATATTTTTTTTTTGTACATATTGTAAAATAATA [XGTACX_site6805] | 6.99
83 | TTTAATATTATTATTTTACACACTTTTTTCCTTTTA [CACACA_site8780] | 6.64
84 | TATTAAAATATGTCAGTTCTTAAAAAGTTGATGAGT [GTGCAC_negctrl_site77] | 7.17
85 | TTTATAAATATTCTCACACACTTTTTATTTTAACAA [CACACA_site6454] | 6.93
86 | ATTTTTTTTTTTTTATGTACATATAGGTGCAAATCA [XGTACX_site6748] | 11.4
87 | AGAATAATAAAATGGGTGCAATAGTTTTTTTTTTTT [GTGCAC_site9823] | 10.4
88 | GAGAAATTTATACATACACACATATATATATTATAT [CACACA_site4038] | 7.16
89 | ATGCATAAAAGAAATACACACATAAATATATAAATA [CACACA_site2163] | 7.02
90 | TTTATTTTATCATTTGCACACGCACCCAGACATAAA [CACACA_site4347] | 10.8
91 | GTGTATTTGGTGCGCACACACATGCAAAAAGAAATA [CACACA_site4768] | 11.6
92 | ATAAAAAAAAAATAATGTACTTATATATATATATAT [XGTACX_site8282] | 9.32
